System: Toxoplasma gondii RH 2F1 tachyzoites (intracellular in HFF)
Assay: parasite survival relative to DMSO control; higher = less antiparasitic activity, active = 20 or less
Settings: 1 µM; 72 h
Outline: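 Intracellular Toxoplasma gondii RH-2F1 tachyzoites, which express β-galactosidase, were grown in HFF cells (5 × 10^3 cells/well, 96-well plates) infected with 5 × 10^3 parasites in D2 medium for 3 h, then treated with compound at 1 μM for 72 h at 37°C in 5% CO2. Cells were lysed for 15 min, then CPRG was added and absorbance read at 570 nm after 30 min. Survival is the signal as a percentage of DMSO-treated infected controls, from 2 or more biological replicates.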

Compound	parasite survival
CCCCCc1ccc(C(=O)NCCn2cc(CCCCCc3c[nH]c(N)n3)nn2)cc1	67.5% (inactive)
CCc1cc(O)c(Oc2cccnc2N)cc1F	44.6% (inactive)
Cc1ncc([N+](=O)[O-])n1CC(C)O (stereo not given)	48.2% (inactive)
CC1(C)C[C@H]1C(=O)N/C(=C\CCCCSC[C@@H](N)C(=O)O)C(=O)O	94.5% (inactive)
NS(=O)(=O)c1ccc(NC(=O)NC(c2ccccc2)c2ccccc2)cc1	32% (inactive)
O=C(Nc1[nH]c(=O)ncc1F)c1ccccc1	84.3% (inactive)
CN(C)CCCNC(=O)c1ccc(-c2cc(O)c3ncccc3c2)cc1	81.2% (inactive)
Cc1nc(N(C)C(=O)Cc2ccc(-c3ccccn3)cc2)sc1S(N)(=O)=O	72.8% (inactive)
COC(=O)Nc1nc2c(C)cccc2[nH]1	36.4% (inactive)
CN(O)C(=O)c1cc2c(CN3CCC[C@H]3C(N)=O)cn(Cc3ccc(F)cc3)c2cn1	76.7% (inactive)
O=C(Cn1cnc2ccccc2c1=O)Nc1ccccc1	57.7% (inactive)
Cc1c(N)cccc1Cn1ccc(OCCc2cccs2)cc1=O	48.8% (inactive)
O=C(/C=C\n1cnc(-c2cc(C(F)(F)F)cc(C(F)(F)F)c2)n1)NNc1ccccn1	4.89% (active)
OC1O[C@H](CSc2ccc(F)cc2)[C@@H](O)[C@H]1O (stereo not given in full)	49.9% (inactive)
COc1ccc(C2CNC(=O)C2)cc1OC1CCCC1 (stereo not given)	69.8% (inactive)
Cc1ccc(NC(=O)c2ccc(CN3CCN(C)CC3)cc2)cc1Nc1nccc(-c2cccnc2)n1	61% (inactive)
COc1ccc(SC(=O)N[C@H](CCC(=O)O)C(=O)O)cc1	56.2% (inactive)
COc1ccc(NS(=O)(=O)c2ccc(Cl)s2)cn1	45.1% (inactive)
Cc1cc(Nc2ccc(F)cc2)nc(SCc2nc3ccccc3[nH]2)n1	42.4% (inactive)
Nc1nc(-c2ccccc2)nc2c1ncn2[C@@H]1O[C@H](COS(=O)(=O)NC(=O)c2ccccc2O)[C@@H](O)[C@H]1O	60.7% (inactive)

Compound	parasite survival
C[C@@H](NC(=O)c1ccccc1-c1ccccc1)B(O)O	43.9% (inactive)
Nc1nc(Nc2ccc3nc(-c4ccc(F)cc4)cc(N)c3c2)cc(-c2ccccc2)n1	4.03% (active)
N#CCN1C(=O)COc2cc(F)c(N3C(=O)c4ccccc4C3=O)cc21	67.4% (inactive)
O=C(NC(=O)N1CCCc2ccccc21)c1cccc(Cl)c1	28.3% (inactive)
CC(=O)O[C@H]1C[C@@]2(C)[C@@H](C[C@@H](O)[C@H]3[C@@]4(C)CC[C@@H](O)[C@@H](C)[C@@H]4CC[C@@]32C)/C1=C(\CCC=C(C)C)C(=O)O	48.4% (inactive)
CCCCC(CC)CNC(=N)NC(=N)NCCCCCCNC(=N)NC(=N)NCC(CC)CCCC (stereo not given)	3.8% (active)
O=C(Nc1ccccc1C(=O)O)c1cccc(Oc2ccccc2)c1	39.4% (inactive)
Nc1nc2c(Cc3cccnc3)c[nH]c2c(=O)[nH]1	72.8% (inactive)
CC[C@@H]1C(=O)OC[C@@H]1Cc1cncn1C	45.1% (inactive)
O=C1NC(=O)C(Br)=C1Br	35.2% (inactive)
Cc1ccc(Oc2ccccc2-c2csc(N=C3NCCCN3)n2)c(C)c1	30.1% (inactive)
NNC(=O)c1ccncc1	63.2% (inactive)
Cn1cncc1[C@@](N)(c1ccc(Cl)cc1)c1ccc2c(c1)c(-c1cccc(Cl)c1)cc(=O)n2C	59.1% (inactive)
Nc1nc(NC2Cc3ccc(F)cc3C2)nc(N2CCCCC2)n1 (stereo not given)	41.9% (inactive)
NC(=S)N/N=C/c1ncccc1N	37.3% (inactive)
Nc1nc(O)c(Br)c(-c2cccc(Cl)c2)n1	63.8% (inactive)
CC[C@H](CO)Nc1nc(NCc2ccccc2)c2ncn(C(C)C)c2n1	87.1% (inactive)
COc1ccc2c(c1)cc(CNC(=O)c1cc3ccccc3o1)n2CC(=O)O	64.2% (inactive)
COc1ccc(C2=CC(c3c(F)cccc3Cl)n3ncnc3N2)cc1 (stereo not given)	71.5% (inactive)
Cc1c(F)cccc1NC(=O)Nc1ccc(Cl)c(S(=O)(=O)[C@H]2CCCNC2)c1O	73.2% (inactive)

From the supplement of paper PMC10941209
